# Laboratory results as given in PMC12431657, “Discovery and mechanistic insights of dibenzoylmethane as a broad spectrum inhibitor of coronavirus” (PLOS Pathogens, 2025).
# Like-named read-outs stand apart in the source and are kept apart here. The campaign covered roughly 3,300 compounds. About 95 (3%) showed an effect of 50% or more. The full list was thinned out, with strong results kept by preference. Peptide text beside a SMILES is read from it.
# System: HCoV-229E
# Parameters: species or system Huh-7; HTS, protection from HCoV-229E induced cell death, luminescent cell viability (CellCounting-Lite 2.0), inhibition rate
# Settings: 24 h post infection, 1 h compound pre-incubation, 10 µM, inhibitor
Structure (SMILES),229E Inhibition rate,"229E Inhibition rate (229E Inhibition rate, 24 h)"
COC(=O)Cc1c[nH]c2ccccc12 [Methyl 2-(1H-indol-3-yl)acetate],38.3%,
C=C(C)[C@H](C)c1cc(/C=C/C(=O)c2ccc(O)cc2)c(OC)cc1O [Licochalcone E],61.6%,
COc1c(/C=C/C(=O)c2ccc(O)cc2)ccc(O)c1O [Licochalcone B],25.4%,
COc1cc(O)ccc1/C=C/C(=O)c1ccc(O)cc1 [Echinatin],0%,
CC1=C(O)C(=O)C(C)O1 (stereo not drawn) [Furaneol],17.8%,
COc1cc2c(cc1OC)[C@@H](Cc1ccc(Oc3cc(C[C@@H]4c5cc(OC)c(OC)cc5CCN4C)ccc3O)cc1)N(C)CC2 [Dauricine],3.6%,
O=C(/C=C/c1ccc(O)c(O)c1)c1ccc(O[C@@H]2O[C@H](CO)[C@@H](O)[C@H](O)[C@H]2O)c(O)c1O [Marein],17.9%,
O=C(/C=C/c1ccc(O)c(O)c1)OC[C@@H](O)CO[C@@H]1O[C@H](CO)[C@@H](O)[C@H](O)[C@H]1O [Regaloside C],52.3%,
O=C(/C=C/c1ccc(O)c(O)c1)OC[C@H]1O[C@@H](OCCc2ccc(O)c(O)c2)[C@H](O)[C@@H](O)[C@@H]1O [Calceolarioside B],10.8%,
Cc1cn([C@@H]2O[C@H](CO)[C@@H](O)[C@H]2O)c(=O)[nH]c1=O [5-Methyluridine],14.9%,
CC(C)c1cc2c(c(O)c1O)[C@@]13CCCC(C)(C)[C@@H]1[C@H](OC3=O)[C@H]2O [Rosmanol],0%,
CC1NC(=O)CNC1=O (stereo not drawn) [Cyclo(Ala-Gly)],39.9%,
CCCCCCCCCCCCCCCCC(C(=O)O)C(O)(CC(=O)O)C(=O)O (stereo not drawn) [Agaric acid],18.4%,
CC(C)(O)[C@@H]1CC[C@](C)([C@H]2[C@@H](O)C[C@@]3(C)[C@@H]4C[C@H](O)[C@H]5C(C)(C)[C@@H](O)CC[C@@]56C[C@@]46CC[C@]23C)O1 [Cycloastragenol],8.6%,
CC(C)(O)[C@H]1CC[C@@](C)([C@H]2[C@@H](O)C[C@@]3(C)[C@@H]4C[C@H](O)[C@H]5C(C)(C)[C@@H](O)CC[C@@]56C[C@@]46CC[C@]23C)O1 [Cyclogalegenin],12.6%,
CN[C@@H](C)[C@H]1[C@H](O)C[C@@]2(C)[C@@H]3CC[C@H]4C(C)(C)[C@@H](NC)CC[C@@]45C[C@@]35CC[C@]12C [Cyclovirobuxine D],55.2%,
CC(O)CC(=O)O (stereo not drawn) [3-Hydroxybutyric acid],11.2%,
COc1cc2c(c(OC)c1OC)-c1c(cc3c(c1OC)OCO3)C[C@H](C)[C@@](C)(O)C2 [Schisandrol B],7.8%,
COc1cc2c(c(OC)c1OC)-c1c(cc3c(c1O)OCO3)C[C@H](C)[C@@H](C)C2 [Gomisin M2],19.3%,

Structure (SMILES),229E Inhibition rate,"229E Inhibition rate (229E Inhibition rate, 24 h)"
COc1ccc2c(c1OC)CC1c3c(cc4c(c3-2)OCO4)CCN1C (stereo not drawn) [Crebanine],62.7%,
COc1cc2c(cc1OC)-c1c(OC)c(OC)cc3c1[C@H](C2)N(C)CC3 [Glaucine],14.2%,
C/C=C(/C)C(=O)O[C@H]1c2cc(OC)c(OC)c(OC)c2-c2c(cc(OC)c(OC)c2OC)C[C@H](C)[C@]1(C)O [Angeloylgomisin Q],42.2%,
C/C=C(\C)C(=O)O[C@@H]1c2cc(OC)c(OC)c(OC)c2-c2c(cc3c(c2OC)OCO3)C[C@H](C)[C@@]1(C)O [Tigloylgomisin P],40.2%,
COc1cc2c(c(OC)c1OC)-c1c(cc3c(c1OC)OCO3)C[C@H](C)[C@H](C)C2 [Gomisin N],,42.9%
CN1CCc2cc3c(c4c2C1Cc1ccccc1-4)OCO3 (stereo not drawn) [Roemerine],25.9%,
COc1c2c(cc3c1-c1c(cc4c(c1OC)OCO4)C[C@H](C)[C@H](C)C3)OCO2 [Schisandrin C],52.7%,
COc1cc2c(c(OC)c1OC)-c1c(cc3c(c1OC)OCO3)C[C@H](C)[C@H](C)C2 [Schisandrin B],,56.2%
C/C=C(/C)C(=O)O[C@H]1c2cc(OC)c(OC)c(OC)c2-c2c(cc3c(c2OC)OCO3)C[C@H](C)[C@]1(C)O [Schisantherin B],54.7%,
COc1cc2c(c(OC)c1OC)-c1c(cc(OC)c(OC)c1OC)C[C@H](C)[C@H](C)C2 [Schisandrin A],35.1%,
COC(=O)/C=C/c1ccc(O)cc1 [Methyl p-coumarate],,15.5%
COC(=O)C1=CO[C@@H](O[C@@H]2O[C@H](CO)[C@@H](O)[C@H](O)[C@H]2O)[C@H]2[C@@H]1C=C[C@@]2(O)CO [Gardenoside],10.6%,
"CCCCCCCCCCCCCCCC(=O)OC[C@H](CO)OC(=O)CCCCCCCCCCCCCCC [1,2-Dipalmitoyl-sn-glycerol]",6%,
COC(=O)C1=CO[C@@H](O[C@@H]2O[C@H](CO)[C@@H](O)[C@H](O)[C@H]2O)[C@@H]2[C@@H](C)CC(=O)[C@]12O [Hastatoside],0%,
C[C@H](CC(=O)O)[C@H]1CC[C@H]2[C@@H]3[C@H](O)C[C@@H]4C[C@H](O)CC[C@]4(C)[C@H]3C[C@H](O)[C@]12C [Norcholic acid],0%,
Cc1cccc(CC(=O)O)c1 [m-Tolylacetic acid],18.9%,
O=C1O[C@H]([C@@H](O)CO)C(O)=C1O [L-Ascorbic acid],,17.7%
OC[C@H]1O[C@H](OC[C@H]2O[C@H](O[C@]3(CO)O[C@H](CO)[C@@H](O)[C@@H]3O)[C@H](O)[C@@H](O)[C@@H]2O)[C@H](O)[C@@H](O)[C@H]1O [Raffinose],52.1%,
OC[C@H]1O[C@H](OC[C@H]2O[C@H](OC[C@H]3O[C@H](O[C@]4(CO)O[C@H](CO)[C@@H](O)[C@@H]4O)[C@H](O)[C@@H](O)[C@@H]3O)[C@H](O)[C@@H](O)[C@H]2O)[C@H](O)[C@@H](O)[C@H]1O [Stachyose (tetrahydrate)],43.8%,

Structure (SMILES),229E Inhibition rate,"229E Inhibition rate (229E Inhibition rate, 24 h)"
OC[C@H]1O[C@@](CO)(O[C@H]2O[C@H](CO[C@@H]3O[C@H](CO)[C@@H](O)[C@H](O)[C@H]3O)[C@@H](O)[C@H](O)[C@H]2O)[C@@H](O)[C@@H]1O [Gentianose],0%,
C=C(C)[C@@H]1CC[C@]2(C(=O)O[C@@H]3O[C@H](CO[C@@H]4O[C@H](CO)[C@@H](O[C@@H]5O[C@@H](C)[C@H](O)[C@@H](O)[C@H]5O)[C@H](O)[C@H]4O)[C@@H](O)[C@H](O)[C@H]3O)CC[C@]3(C)[C@H](CC[C@@H]4[C@@]5(C)CC[C@H](O[C@@H]6OC[C@H](O)[C@H](O)[C@H]6O[C@@H]6O[C@@H](C)[C@H](O)[C@@H](O)[C@H]6O)[C@@](C)(CO)[C@@H]5CC[C@]43C)[C@@H]12 [Pulchinenoside C],12.2%,
C=C1C(=O)O[C@@H]2C[C@@]3(C)CCCC(=C)[C@@H]3C[C@H]12 [Isoalantolactone],20.6%,
CC1=C2C(=O)O[C@@H](c3ccoc3)[C@]2(C)CCC1 [Fraxinellone],13.5%,
C[C@@H]1C[C@H]2OC(=O)[C@@]3(C)CCC[C@@](C)([C@@H]23)[C@@]1(O)CCc1ccoc1 [Marrubiin],59.8%,
"C[C@@H](O)[C@@H](C)O [2,3-Butanediol]",,20.3%
O=C(CCCCCCCCc1ccc(O)c(O)c1)c1c(O)cccc1O [Malabaricone C],42.8%,
CC(C)=CCc1cc(-c2coc3cc(O)cc(O)c3c2=O)cc(O)c1O [Glycyrrhisoflavone],62.7%,
CC(C)=CCc1c(O)cc(O)c2c(=O)cc(-c3ccc(O)cc3)oc12 [Licoflavone C],28.1%,
CC(C)=CCc1c(-c2ccc(O)cc2O)oc2c(CC=C(C)C)c(O)cc(O)c2c1=O [Mulberrin],20.6%,
CC(C)=CCc1c(O)cc(O)c2c(=O)c(-c3ccc(O)cc3)coc12 [Lupiwighteone],63.8%,
O=c1c(-c2ccc(O)cc2)coc2cc(O)cc(O)c12 [Genistein],17.6%,
CC(C)=CCc1c(O)ccc(-c2coc3cc(O)cc(O)c3c2=O)c1O [Licoisoflavone A],0%,
COc1cc2c(cc1OC)-c1cc3ccc4c(c3c(=O)n1CC2)OCO4 [8-Oxoepiberberine],17.9%,
O=C(O)C1CCCCN1O (stereo not drawn) [N-Hydroxypipecolic acid],19%,
COC(=O)[C@@]1(C)CC[C@]2(C(=O)O)CC[C@]3(C)C(=CC[C@@H]4[C@@]5(C)C[C@H](O)[C@H](O)[C@@](C)(CO)[C@@H]5CC[C@]43C)[C@@H]2C1 [Phytolaccagenin],22.3%,
CSCC[C@H](NC(=O)[C@H](CC(C)C)NC(=O)CNC(=O)[C@H](Cc1ccccc1)NC(=O)[C@H](Cc1ccccc1)NC(=O)[C@H](CCC(N)=O)NC(=O)[C@H](CCC(N)=O)NC(=O)[C@@H]1CCCN1C(=O)[C@H](CCCCN)NC(=O)[C@@H]1CCCN1C(=O)[C@@H](N)CCCN=C(N)N)C(N)=O [Substance P],0%,
CC[C@H](C)[C@H](N)C(=O)N[C@@H](C)C(=O)N[C@@H](CCCN=C(N)N)C(=O)N[C@@H](CCCN=C(N)N)C(=O)N[C@@H](Cc1cnc[nH]1)C(=O)N1CCC[C@H]1C(=O)N[C@@H](Cc1ccc(O)cc1)C(=O)N[C@@H](Cc1ccccc1)C(=O)N[C@@H](CC(C)C)C(=O)O [Kinetensin] (H-IARRHPYFL-OH),56.1%,
CC(C)[C@H](NC(=O)[C@H](CC(=O)O)NC(=O)[C@H](CCCCN)NC(=O)[C@@H](N)CCCN=C(N)N)C(=O)N[C@@H](Cc1ccc(O)cc1)C(=O)O [Thymopentin] (H-RKDVY-OH),,21.6%
